Reference: PubChem BioAssay (NCI)
Values joined by “and” are separate entries in the source; they are usually repeats but may differ in a detail not shown here. Equal values may be shown once. The panel holds about 83,000 compounds, 20% with a hit somewhere; the sample as a whole holds those more often.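 Activity criterion: percent growth below 10, measured after cells in 96-well plates were exposed to a single compound concentration for 48 hours.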 Active and inactive are the calls of the source.

Assays:
Test in all cases: NCI-60 one-dose screen, 48 h (100 = growth as untreated, 0 = no growth, -100 = all killed)
[1] = tested on: DU-145 prostate; details: 10 µM unless noted
[2] = tested on: K-562 leukemia; details: 10 µM
[3] = tested on: MALME-3M melanoma; details: 10 µM
[4] = tested on: MDA-MB-231 breast; details: 10 µM
[5] = tested on: RXF 393 renal; details: 10 µM unless noted
[6] = tested on: SF-268 CNS; details: 10 µM
[7] = tested on: SF-295 CNS; details: 10 µM
[8] = tested on: SF-539 CNS; details: 10 µM
[9] = tested on: UACC-257 melanoma; details: 10 µM
[10] = tested on: M14 melanoma; details: 10 µM

SMILES	growth [1]	growth [2]	growth [3]	growth [4]	growth [5]	growth [6]	growth [7]	growth [8]	growth [9]	growth [10]
CCCCCCCCCCCC[N+](C)(C)Cc1ccccc1	24.8% (inactive)	-5.13% (active)	-19.2% (active)	25.3% (inactive)	-38.7% (active)	8.3% (active)	46.3% (inactive)	53.6% (inactive)	2.24% (active)	–
NNc1c2ccccc2nc2ccccc12	66% (inactive)	49.2% (inactive)	62.5% (inactive)	65.2% (inactive)	72.8% (inactive)	50.1% (inactive)	–	42.8% (inactive)	34.9% (inactive)	–
Clc1cc(Cl)c(Cl)nn1	115% (inactive)	106% (inactive)	109% (inactive)	105% (inactive)	122% (inactive)	101% (inactive)	107% (inactive)	100% (inactive)	70.4% (inactive)	–
COC(=O)C1C(O)C(C)C(O)C(C)C=C(C)C2=C3C(=C(C)C(=O)c4c(O)c(c(C)c(OC(C)=O)c43)NC(=O)C(C)=C/C=C\C(C)C(O)C(C)C1O)OCO2 (stereo unspecified)	115% (inactive)	127% (inactive)	126% (inactive)	105% (inactive)	125% (inactive)	112% (inactive)	108% (inactive)	110% (inactive)	118% (inactive)	108% (inactive)
C[n+]1c2cc(N)ccc2cc2ccc(N)cc21	–	–	-62% (active) and -11.9% (active) and -51.7% (active)	14.5% (inactive) [middle of 4 runs]	-34.2% (active) and 5.66% (active) and -8.06% (active)	–	–	10.8% (inactive) and 19.8% (inactive) and -3.57% (active)	–	–
COc1ccc(CC(=O)c2ccc(O)cc2O)cc1	138% (inactive)	98.7% (inactive)	128% (inactive)	117% (inactive)	144% (inactive)	132% (inactive)	113% (inactive)	99.3% (inactive)	119% (inactive)	–
CN1CCN(CCCN2c3ccccc3Sc3ccc(C(F)(F)F)cc32)CC1	70.4% (inactive)	-11.9% (active)	-10.5% (active)	52.7% (inactive)	37% (inactive)	63.5% (inactive)	42.9% (inactive)	–	-59.5% (active)	-74% (active)
CC(=O)Nc1cc(C)ccc1C	112% (inactive)	102% (inactive)	92.9% (inactive)	112% (inactive)	105% (inactive)	101% (inactive)	101% (inactive)	96.8% (inactive)	101% (inactive)	–
CCN(CC)c1ccc(NC(C(=O)c2ccccc2)c2ccccc2)cc1 (stereo unspecified)	24.4% (inactive)	10.4% (inactive)	28.7% (inactive)	-34.1% (active)	4.61% (active)	-22.8% (active)	61.2% (inactive)	-50.1% (active)	68.3% (inactive)	22.8% (inactive)
NC(=O)SCC(=O)NNc1ccccc1	99.6% (inactive)	101% (inactive)	–	89.2% (inactive)	112% (inactive)	92.8% (inactive)	94.6% (inactive)	103% (inactive)	91.6% (inactive)	102% (inactive)
CCCC1CCC(=C2C(=O)CCC2=O)O1 (stereo unspecified)	102% (inactive) and 92.3% (inactive)	145% (inactive) and 121% (inactive)	103% (inactive) and 101% (inactive)	102% (inactive) and 101% (inactive)	103% (inactive) and 97.7% (inactive)	100% (inactive) and 107% (inactive)	97.3% (inactive) and 89.8% (inactive)	92.7% (inactive) and 96.7% (inactive)	106% (inactive) and 95.3% (inactive)	100% (inactive) and 74.4% (inactive)
